Compound activity: PubChem, National Center for Advancing Translational Sciences (NCATS)
In the library only some 14% were active in any assay of this set; here they are far more common.
AID923: qHTS Assay for Allosteric/Competitive Inhibitors of Caspase-1: Spectroscopic Profiling in AFC Spectral Region; compound fluorescence, AFC spectral region (405/520 nm); actives 1.1% (n = 75,000); Potency, µM (series often up to 57.5 µM), for the others: top-dose fluorescence increase, usual class: activators; AID 923, 2007; also: potency is read from the fitted curve at half-maximal effect; 0% is about no effect
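Compound autofluorescence profiled at 405 nm ex/520 nm em during kinetic caspase 1 run (50 nM enzyme, 5 uM Ac-WEHD-AFC, HEPES pH 7.5, 10 mM DTT). Titration up to 57 uM; baseline from regression intercept, normalized to AFC standard curve.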
HSD17B inhib: HSD17B dehydrogenase inhibition; Q99714; recombinant HSD17B10, NADH fluorescence kinetic; Potency, µM (series often up to 57.1 µM), for inactives: at the top dose activity change, negative = inhibition, most hits filed as inhibitors; actives 7.6% (n = 75,000);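 also: the protocol describes HADH2 (HSD17B10) and not the HSD17B4 of the title; potency is read from the fitted curve at half-maximal effect; % is scaled to controls: 0 for no effect and ±100 for the full control effect; nearly all actives have a fitted effect of over 70% in size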
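20 nM HADH2, pH 9.0 Tris/Tween; cpd preinc 15 min RT; start w/ 1 mM NAD+ + 90 uM b-hydroxybutyryl-CoA; kinetic fluor ex360/em450 q30s x 4 min; delta last-first.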
4-MU autofl: compounds fluorescent in 4-MU spectral region; compound autofluorescence, 340/450 nm, 4-MU equivalents; active compounds read high; max dye-equivalent concentration, M; actives 11% (n = 59,000); in the data active = max dye-equivalent concentration above about 10 nM; inconclusive = mostly about 1.1 nM to 9.6 nM
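Compounds in 100 mM Tris, pH 8.0, incubated 15 min at room temperature, then fluorescence read at 340 nm excitation/450 nm emission. Signal converted to 4-MU dye-equivalent concentration using an on-plate six-point 4-MU standard curve.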
HADH2 inhib: HADH2 (human) dehydrogenase inhibition. recombinant HADH2, NADH fluorescence, beta-hydroxybutyryl-CoA. Potency, µM (titrated, usually from 57.1 µM), inactives show at the highest dose activity change, negative = inhibition, actives largely listed as inhibitors. actives 3.4% (n = 73,000); also: potency is read from the fitted curve at half-maximal effect; % is scaled to controls: 0 for no effect and ±100 for the full control effect; nearly all actives have a fitted effect of over 60% in size
Target sequence (Q99714 whole entry, looked up, one chain of several): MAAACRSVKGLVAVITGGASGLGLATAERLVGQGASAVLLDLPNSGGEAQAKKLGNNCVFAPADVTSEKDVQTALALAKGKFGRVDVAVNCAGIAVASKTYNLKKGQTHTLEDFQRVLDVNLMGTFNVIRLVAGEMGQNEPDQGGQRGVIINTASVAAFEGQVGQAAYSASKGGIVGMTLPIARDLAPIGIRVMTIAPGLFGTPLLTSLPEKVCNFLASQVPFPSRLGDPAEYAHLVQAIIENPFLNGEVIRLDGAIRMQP
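NADH fluorescence (ex 360/em 450 nm) read every 30 s for 4 min; activity taken as last-minus-first time point difference. Enzyme 20 nM, NAD+ 1 mM, beta-hydroxybutyryl-CoA 90 uM, pH 9.0 Tris buffer.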
CRE Fsk mod: alters forskolin-stimulated CRE reporter signaling in CHO cells | Potency, µM (top dose mostly 38.2 µM), for the others: top-dose activity change, negative = inhibition, most hits filed as activators | actives 2.5% (n = 71,000) | CHO CRE-bla reporter (cAMP response element driving beta-lactamase), forskolin EC10, beta-lactamase ratio; active = well fitted activation curve with a large enough effect in the signal ratio, with a control signal flat, not every such curve was filed as active; inconclusive = small, poorly fitted or top-dose-only effect, or effect the other way, or a change in a side signal; the % refers to the signal ratio; also: potency is read from the fitted curve at half-maximal effect; % of control where 0% means no effect
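Using CellSensor CRE-bla CHO cells in Opti-MEM with 0.5% dialyzed FBS, compounds were titrated with EC10 NKH 477 for 3 h at 37 °C. CCF4 ratio (460/530 nm) gave %Activity; AC50 derived.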
A350 autofl: A350 region autofluorescence. max dye-equivalent concentration, M. Compound autofluorescence, 340/450 nm, Alexa 350 dye-equivalents; active compounds read high. actives 11% (n = 59,000). AID 590; in the data active = max dye-equivalent concentration above about 10 nM; inconclusive = mostly about 1.1 nM to 9.6 nM
Numbers without * were called inactive; i = inactive; ? = inconclusive; · = not tested or not shown; ! = a repeat was not active; [ ] = remark or other dose. Unless noted, calls follow the shape of the dose curve; as a rule, active = well fitted curve in the direction sought with a large enough effect; inconclusive = small, poorly fitted or top-dose-only effect, or another doubt; inactive = no such curve, though single readings can be large; an effect the other way counts as inactive or inconclusive.

SMILES	AID923	HSD17B inhib	4-MU autofl	HADH2 inhib	CRE Fsk mod	A350 autofl
CN1CCN(Cc2c(O)ccc3c(=O)c(Oc4ccccc4Cl)c(C(F)(F)F)oc23)CC1	18.0%	?	·	-16.8%	-7.6%	·
Cn1nc(-c2ccc(Cl)cc2)c2cc(C(=O)N3CCCC3)sc21	-0.4%	-7.9%	·	-7.0%	0.7%	·
CCOC(=O)c1[nH]c2ccccc2c1NC(=O)CN1CCCCC1	-0.7%	-24.6%	i	1.5%	4.8%	i
FC(F)(F)c1cc(-c2cccs2)nc(N2CCOCC2)n1	-1.1%	12.6µM*	4.9e-08M*	?	?	5.84e-08M*
CCCCCCCCCC(=O)N[C@@H](CN1CCOCC1)[C@@H](O)c1ccccc1	-2.4%	-6.1%	i	11.5%	-1.7%	i
O=C(NC1CCCCC1)C1CCN(c2cnccn2)CC1	0.0%	-6.1%	1.74e-08M*	-10.4%	-2.6%	1.72e-08M*
COC(=O)c1ccccc1COn1c(=O)c(C)[n+]([O-])c2ccccc21	-1.1%	-22.7%	2.43e-08M*	7.6%	-8.1%	2.33e-08M*
COc1ccc(-c2oc3ncn4nc(Cc5ccccc5)nc4c3c2-c2ccc(OC)cc2)cc1	·	·	6.88e-08M*	·	·	7.02e-08M*
O=C(NCCc1ccccc1)c1cnn2c(C(F)F)cc(C3CC3)nc12	-3.0%	?	1.26e-08M*	-8.9%	?	1.46e-08M*
O=C(c1ccco1)N1CCC2(CCCN(C(c3ccccc3)c3ccccc3)C2)CC1	0.0%	-1.3%	i	1.6%	13.0%	i
Cc1cc(C)n2nc(SCn3nnc4ccccc4c3=O)nc2n1	0.9%	4.1%	i	2.0%	12.6µM*	i
Cc1nc(N=Nc2ccc(S(=O)(=O)O)cc2S(=O)(=O)O)c(COP(=O)(O)O)c(C=O)c1O	16.2%	-16.2%	i	-7.3%	-1.1%	i
COc1ccc(N2CCN(C(=O)CN3C(=O)C4CC=CCC4C3=O)CC2)cc1 (centres undefined)	-0.4%	25.1µM*	3.17e-07M*	-22.1%	2.0%	4e-07M*
COc1ccc(N2CCN(C(=O)CN3C(=O)c4ccccc4S3(=O)=O)CC2)cc1	0.4%	0.9%	i	5.0%	-5.6%	i
CC(C)[C@@H]1O[C@H](/C=C\c2ccccc2)OCC1(C)C	-3.4%[11.5 µM]	2.0%[11.4 µM]	i	11.8%[11.4 µM]	-5.1%[7.6 µM]	i
Cc1ccc(N2CCN(CCC(=O)O)CC2)cc1	-1.8%[11.5 µM]	-1.1%[11.4 µM]	i	-0.8%[11.4 µM]	?	i
CC(C)NC(=O)N1CCCC2(CCN(C(=O)c3cc(C(F)(F)F)cc(C(F)(F)F)c3)CC2)C1	3.4%	10.5%	i	0.8%	-0.1%	i
C=CCNC(=O)C1CCN(c2nc(C)cc(-c3ccccc3)n2)CC1	1.3%	?	6.43e-08M*	24.4%	-5.2%	5.86e-08M*
CCOc1cc(N2CCOCC2)c(OCC)cc1NC(=O)Cn1[nH]c(=O)c2ccccc2c1=O	0.2%	8.4%	i	22.4%	0.1µM*	i
CCOC(=O)CSc1ccc2nnc(-c3cccs3)n2n1	-3.8%	-6.3%	·	?	3.98µM*	·
Nc1nc(Cl)cc(NCCO)n1	7.2%[11.5 µM]	-2.7%[11.4 µM]	i	5.9%[11.4 µM]	-4.0%[7.6 µM]	i
Cc1ccc(C)c2[nH]c(=O)c(CN(Cc3ccco3)S(=O)(=O)c3ccc4c(c3)OCCO4)cc12	0.9%	25.1µM*	?	24.2%	-1.2%	?
CCn1c(COc2ccc(C)cc2)nnc1SCC(=O)C(C)(C)C	0.3%	4.5%	9.68e-08M*	-4.9%	7.8%	8.48e-08M*
Cc1ccc(NS(=O)(=O)c2cc(C(=O)O)ccc2Cl)cc1C	0.2%	-0.8%	·	2.4%	·	·
Cn1ccnc1SCC(=O)Nc1ccc(Oc2ccccc2)cc1	-1.3%	-4.8%	i	4.8%	-8.3%	?
CCOC(=O)c1[nH]c2ccc(OC)cc2c1NC(=O)c1ccc2c(c1)OCO2	1.9%	199.7%	·	5.5%	·	·
CCOc1ccc(-c2nc(C#N)c(N3CCOCC3)o2)cc1	2.0%	25.1µM*	·	?	6.7%	·
N#C/C(=C\Nc1ccccn1)C(=O)C1CC1	3.3%[11.5 µM]	4.0%[11.4 µM]	i	8.5%[11.4 µM]	0.5%[7.6 µM]	i
